From PubChem BioAssay AID651629 (Sanford-Burnham Center for Chemical Genomics, 2012)
This is one part of the list. Values without a mark were called inactive. The source made the active and inactive calls.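 How the source made its calls: active means mean inhibition across replicates of 40% or more; inactive means mean inhibition below 40%.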

Assay: triacylglycerol accumulation inhibitors, retest, confirmation, cell-based, single concentration, Nile Red fluorescence, H9c2 (AID 651629);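 further: plate controls were DMSO only wells for no effect and Triacsin C treated wells for full effect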
Settings: H9c2 lipid accumulation, at 12.5 µM, hits give high values, cells loaded with 200 µM oleic acid

SMILES	inhibition
COc1ccc(CC(=O)Nc2ccc(-c3nnc(-c4ccc(C)cc4)o3)cc2)cc1	57.6% (active)
CC1(C(=O)NCc2ccco2)Cc2c(-c3ccc4c(c3)OCO4)ccnc2O1 (stereo not given)	61.9% (active)
CN(C)C(=S)N=c1ssc(=S)n1Cc1ccco1	62.1% (active)
O=C(CSc1nc2ccc(Nc3nc(N4CCOCC4)nc(N4CCOCC4)n3)cc2s1)NCc1ccco1	65.5% (active)
Cc1cc(NC(=O)CSc2nc(C(C)C)nc3sc4c(c23)CCC(C)C4)no1 (stereo not given)	51.7% (active)
C/C(=N\Nc1ccc(Cl)nn1)c1ccccc1O	66.4% (active)
COc1ccc(-c2cc(NC=O)c3ncc(-c4cc(OC)c(OC)c(OC)c4)n3c2)c(OC)c1	79.3% (active)
Cc1cc(N/N=C\c2ccc(Br)cc2)nc(-n2nc(C)cc2C)n1	58.6% (active)
CC(=O)c1ccc(Oc2cc(C)nc(-n3nc(C)cc3C)n2)cc1	63.2% (active)
COc1ccccc1C1C2=C(COC2=O)Nc2cc3c(cc21)OCO3 (stereo not given)	61.4% (active)
Cc1onc(NC(=O)c2ccc([N+](=O)[O-])o2)c1Br	46% (active)
Cc1ccc(Sc2cc(N3CCOCC3)nc(-c3ccccc3)n2)cc1	62.5% (active)
Cc1ccccc1NC(=O)CSc1nc2ccc(Nc3nc(N4CCOCC4)nc(N4CCOCC4)n3)cc2s1	77.3% (active)
COc1ccccc1NC1=NC(c2ccc(Cl)cc2)N=C(N)N1 (stereo not given)	74.9% (active)
COC(=O)Nc1nc2ccc(Sc3ccccc3)cc2[nH]1	66.1% (active)
COc1ccc(/C=C2/CCCc3ccccc3C2=O)cc1	54.5% (active)
Cc1ccc(-c2nc3ccccc3[nH]2)cc1NC(=O)c1sc2ccccc2c1Cl	35.7%
CCCOC(=O)c1[nH]c2c(c1C)C(=O)CC(c1cccs1)C2 (stereo not given)	35.2%
Cc1ccc(/C=N/NC(=S)Nc2cccc(S(=O)(=O)N(C)C)c2)o1	20.8%
Cc1ccccc1OCC(=O)Nc1ccc(N2CCN(C(=O)C(C)C)CC2)c(Cl)c1	7.1%
O=C(Nc1ccc(-c2csc(Nc3cccc(C(F)(F)F)c3)n2)cc1)c1cccc(C(F)(F)F)c1	66% (active)
COC(=O)c1ccc(NCc2cc(O)ccc2O)cc1	29.9%
COc1cc(/C=C2\Oc3ccc(C#Cc4ccc(O)cc4)cc3C2=O)cc(OC)c1	103% (active)
CCN(CC)CCC(c1ccc2c(c1)OCO2)c1c(OC)cc(OC)c2c(-c3ccccc3)cc(=O)oc12 (stereo not given)	47.8% (active)
COC(=O)c1ccc(-c2c(-c3ccccc3)ncc3cc(OC)c(OC)cc23)cc1	13.2%
